Assay outcomes from PubChem BioAssay.
Cycloheximide cs: counter-screen hit for Shiga toxin inhibitors, cycloheximide | 12% of 300,000 active | max response, % | cell reporter, cycloheximide protein synthesis inhibition counterscreen | AID 2314; in the data active = max response mostly above about 13%, no sharp cut-off; inactive = mostly below about 14%; also: read at 38.3 µM for the half of the compounds with a filed dose; 0% is about no effect
NS1 inh: blocks influenza NS1 protein function | 0.4% of 270,000 active | AID 2326 | Potency, µM (doses to about 46.1 µM), inactives show at the top dose activity, positive = more growth; also: potency is read from the fitted curve at half-maximal effect; actives are rising curves; nearly all actives have a fitted effect of over 50% in size
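A cell-based growth assay was used: compounds that relieve NS1-induced slow growth of budding yeast raise OD600. Assay medium was yeast nitrogen base with ammonium sulphate and -URA supplement, pH 6.0, with 2% galactose.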
Shiga inhibitor: Shiga toxin inhibition | Vero cells, Shiga toxin protein synthesis inhibition reporter | inhibition, % at 38.7 µM | 9.2% of 290,000 active | AID 2315; in the data active = inhibition mostly above about 28%, no sharp cut-off; inactive = mostly below about 43%; also: 0% is about no effect
Pf growth 48h: inhibits P. falciparum growth in the first generation, 48 h | P. falciparum luciferase growth in erythrocytes, 48 h | Potency, µM (doses to about 28.7 µM), for inactives: at the highest dose activity change, negative = inhibition, most hits filed as inhibitors | 5.9% of 310,000 active | AID 504832; active = well fitted inhibition curve with a large enough effect; inconclusive = small, poorly fitted or top-dose-only effect, or another doubt; inactive = no such curve, though single readings can be large or run the other way; also: potency is read from the fitted curve at half-maximal effect; % is scaled to controls: 0 for no effect and ±100 for the full control effect
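Erythrocytes infected with P. falciparum carrying an integrated firefly luciferase reporter (2% hematocrit, 0.1% parasitemia final) were exposed to compounds in RPMI 1640 with 0.5% Albumax at 37 C, 5% CO2. Growth inhibition was scored as reduced luminescence.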
SARS PLP yeast: blocks SARS-CoV papain-like protease in a yeast assay | AID 485353 | S. cerevisiae expressing SARS-CoV PLpro, growth rescue | Potency, µM (series often up to 32.9 µM), without a hit: at the top dose activity, positive = growth rescue, most hits filed as activators | 0.19% of 330,000 active; also: potency is read from the fitted curve at half-maximal effect; 0% is about no effect; nearly all actives have a fitted effect of over 55% in size
Pf growth 96h: P. falciparum growth inhibition at 96 hours; P. falciparum luciferase reporter growth, 96 h; Potency, µM (titrated, usually from 28.7 µM), inactives show at the top dose activity change, negative = inhibition, usual class: inhibitors; 6.9% of 320,000 active; AID 504834; active = well fitted inhibition curve with a large enough effect; inconclusive = small, poorly fitted or top-dose-only effect, or another doubt; inactive = no such curve, though single readings can be large or run the other way; also: potency is read from the fitted curve at half-maximal effect; % is scaled to controls: 0 for no effect and ±100 for the full control effect
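Readout is luminescence from an integrated firefly luciferase in P. falciparum. Red cells, 2% hematocrit and 0.05% parasitemia final, were cultured with compound through two parasite generations (96 hours) at 37 C, 5% CO2.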
Active calls of the source: *; i = inactive; ? = inconclusive; nt = no result given; [ ] = dose if it differs, or a comment. Most compounds without a hit are left out; they make up all but 21% or so of the library. Unless noted, calls follow the shape of the full dose curve.

SMILES	Cycloheximide cs	NS1 inh	Shiga inhibitor	Pf growth 48h	SARS PLP yeast	Pf growth 96h
Cc1ccc(NC(=O)Cn2nnc3ccccc3c2=O)cc1C	13	7%	33	0%	-3%	-1%
CCCCOc1ccccc1C1C(C(=O)OC)=C(C)N(C)C(C)=C1C(=O)OC	-1	-104%	14	13µM*	-38%	24%
Nc1nc(SCC(=O)c2ccc(Br)cc2)c2[nH]cnc2n1	nt	-2%	nt	nt	nt	nt
O=C(O)c1ccc(-c2cccc([N+](=O)[O-])c2)o1	5	2%	22	18%	3%	7%
O=C(N/N=C/c1ccc(Sc2ccccn2)o1)c1cccc([N+](=O)[O-])c1	-1	-3%	8	-18%	18%	?
Cc1c(N(CC(=O)O)S(=O)(=O)c2ccccc2)c(=O)n(-c2ccccc2)n1C	-5	4%	-1	15%	1%	4.7µM*
O=[N+]([O-])c1ccc2nc(-c3ccccc3[N+](=O)[O-])[nH]c2c1	26*	nt	37	54%	-1%	?
N#C/C(=C(/O)CN1CCCCC1)c1nc(-c2ccc(Cl)cc2)cs1	18*	17%	50*	105%	6%	47%
O=C1NC(=Nc2ccccc2)S/C1=C\c1cccnc1	1	7%	8	-29%	1%	-29%
CCOc1cc(C(=O)NCCC(=O)N2CCC3(CC2)NCCc2[nH]cnc23)cc(OCC)c1OCC	14	-7%	1	-7%	-1%	17%
CC(C)(O)C(=O)NN(Cc1ccccc1)c1ccccc1	28*	2%	33*	12%	-5%	-17%
C#CCOCCOCCOCCNc1nc(N2CCN(C(=O)CCCCCCCCCCNC(=O)[C@H]([C@@H](C)CC)n3cc(CCCCN=C(N)N)nn3)CC2)nc(N2CCN(C(=O)CCCCCCCCCCNC(=O)[C@H]([C@@H](C)CC)n3cc(CCCCN=C(N)N)nn3)CC2)n1	nt	nt	nt	3.7µM*	-2%	4.1µM*
COc1ccc(CN2CCNC(=O)C2CC(=O)NC2CCCC2)cc1OC (stereo unspecified)	-1	11%	-3	-15%	4%	?
O=C(CN1C(=O)S/C(=C\C=C\c2ccccc2)C1=O)Nc1cccc(O)c1	34*	7%	38*	?	-12%	32%
CC1(C)Cc2nc3nc(SCC(=O)NCc4ccccc4)n(-c4ccccc4)c(=O)c3cc2CO1	-4	-11%	-25	-15%	1%	?
O=C(Cc1c(Cl)cccc1Cl)N1CCN(S(=O)(=O)c2cccs2)CC1	nt	nt	nt	?	0%	?
Cn1cccc1/C=N/NC(=O)CSc1nc2ccccc2[nH]1	20*	1%	22	30%	1%	10%
COc1ccc(C2c3ccc4ccccc4c3Oc3ncn(CCCO)c(=N)c32)cc1OC (stereo unspecified)	-1	3%	-15	?	0%	1.9µM*
Cc1ccc(S(C)(=O)=O)cc1C(=O)N1CC(C(N)=O)Oc2ccccc21 (stereo unspecified)	-8	15%	-9	16%	0%	13%
CCc1ccc(C(=O)Cn2ncc(Cl)c(Cl)c2=O)cc1	17*	3%	24	2%	1%	58%
CCn1cc(C(=O)NCc2ccc3c(c2)OCO3)c(=O)c2cc(F)c(N3CCN(C(=O)c4ccco4)CC3)cc21	-4	-3%	-10	8.3µM*	28%	nt
CC(C)CNC(=O)/C=C/C=C/CCCC/C=C/c1ccc2c(c1)OCO2	nt	nt	nt	?	-3%	?
Cc1cccc(OCC(=O)Nc2ccc3c(c2)nc2n3CCOC2)c1	17	-14%	23	-15%	-2%	20%
Cc1cc(NC(=O)CCN2C(=O)/C(=C\c3ccccc3Cl)SC2=S)no1	14	nt	-7	22%	-1%	0.033µM*
O=C(N/N=C/c1cn(-c2ccccc2)nc1-c1cccnc1)c1ccc(F)cc1	7	nt	7	?	9%	?
SMILES	Cycloheximide cs	NS1 inh	Shiga inhibitor	Pf growth 48h	SARS PLP yeast	Pf growth 96h
COc1ccc(-c2sc(Nc3ccc(F)c(F)c3F)nc2CCC(=O)NN)cc1	42*	24%	100*	?	0%	?
O=C(Nc1nnc(Cc2ccc(Cl)cc2)s1)c1cccs1	-1	9%	16	33%	-1%	22%
C/C(=N\NC(=S)NCc1ccccc1)c1ccco1	19*	-9%	37*	7%	0%	?
C/C=C(\C)C(=O)NCCN1C2=NC[C@@H](Cc3ccccc3)N2C[C@H]1Cc1ccc(O)cc1	1	-1%	-8	31%	-1%	17%
Cc1ccc(-c2csc(NC(=O)/C=C/c3ccco3)c2C(=O)O)cc1	36*	-64%	86*	68%	1%	0%
O=C(Nc1nnc(CC2=CCCCC2)s1)c1cccs1	30*	-27%	100*	59%	-5%	nt
COC(=O)c1cn(NC(=O)c2ccc(OC)c([N+](=O)[O-])c2)c(=O)c2ccccc12	-1	nt	9	1%	0%	?
CSc1nc(-c2ccc(Cl)cc2)nn1S(=O)(=O)c1ccc(Cl)cc1	7	7%	14	31%	24%	-10%
CCCCC(=O)Nc1cccc(NC(=S)NC(C)=O)c1	-8	1%	-12	-8%	10%	-94%
O=C(O)c1cccc2c1-c1ccccc1/C2=N\Nc1ccccc1	50*	-9%	116*	61%	-3%	-18%
COc1ccccc1CCNC(=O)C(=O)c1cn(CC(=O)N2CCOCC2)c2ccccc12	61*	-8%	80*	28%	5%	?
CCc1cccc(NC(=O)CCCn2nc(C)c3c(C)n(-c4ccccc4)nc3c2=O)c1	-3	-5%	-3	1%	2%	?
CC(c1ccccc1)n1c(-c2cccs2)nc2c(c(=O)c3ccccc3n2C)c1=O (stereo unspecified)	-5	1%	-5	9.3µM*	-2%	-5%
Cc1cc(OC(=O)c2cccc(F)c2)c([N+](=O)[O-])c(=O)[nH]1	1	-12%	2	2%	-1%	-3%
CN1CCN(c2ccc(NC(=O)c3ccc4ccccc4c3)cc2)CC1	31*	3%	85*	-19%	2%	-41%
OC(c1ccccc1)(c1ccccc1)c1ccn[nH]1	nt	nt	nt	?	4%	52%
O=C(NCCOc1ccc(Cl)cc1)C1CC(=O)N(c2ccc3c(c2)OCCO3)C1 (stereo unspecified)	nt	nt	nt	-28%	-1%	?
COc1ccc2[nH]c(C)c(CCN(Cc3cccs3)C(=S)Nc3ccc(F)cc3)c2c1	-1	?	10	1.7µM*	-10%	2.3µM*
CCC(=O)N(CCC(c1ccc(C)cc1)c1ccco1)Cc1ccco1 (stereo unspecified)	9	7%	16	2.3µM*	0%	?
Cc1nc2ncccn2c1-c1csc(Nc2ccccc2)n1	13	-26%	22	3.3µM*	9%	6%
O=C(c1cc2ccccc2oc1=O)N(Cc1ccccc1F)C1CCS(=O)(=O)C1 (stereo unspecified)	31*	1%	60*	19%	4%	5.2µM*
CCC(C)[C@H]1COCCS(=O)(=O)N1Cc1ccc(Cl)cc1Cl (stereo partly specified)	-3	-80%	-8	-20%	-16%	?
Cc1ccc(NC(=O)CCNC(=O)c2ccc([N+](=O)[O-])cc2)cc1C	-2	-1%	-4	9%[0.00184 µM]	2%	16%
